From PubChem BioAssay
An excerpt weighted towards active compounds, which were near 11% of everything screened.
HP1b binding inh = HP1-beta chromodomain-methylated histone interaction inhibition; AlphaScreen HP1-beta / biotin-H3K9me3 peptide binding; Potency, µM (series often up to 114 µM), inactives show at the top dose activity change, negative = inhibition, hits mostly inhibitors; AID 540317; actives 0.56% (n = 390,000); further: potency means the concentration at half of the fitted maximal effect; nearly all actives have a fitted effect of over 70% in size
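AlphaScreen: HP1-beta (50 nM) preformed 30 min with biotin-H3(1-18)K9me3 peptide (50 nM) in PBS pH 7.4, 0.01% Tween-20. Compound added for 30 min at RT, then streptavidin donor/nickel chelate acceptor beads (10 ug/mL) for 30 min.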
G9a block = G9a (human) methyltransferase inhibition; Potency, µM (titrated, usually from 102 µM), for the others: at the top dose activity, negative = inhibition, usual class: inhibitors; G9a H3K9 monomethylation, AlphaScreen, 2 h; actives 8.8% (n = 350,000); Q96KQ7; further: potency means the concentration at half of the fitted maximal effect; on the % scale 0 is the no-effect control and ±100 the full control effect; nearly all actives have a fitted effect of over 75% in size
Target sequence (Q96KQ7 913-1193 limits assumed): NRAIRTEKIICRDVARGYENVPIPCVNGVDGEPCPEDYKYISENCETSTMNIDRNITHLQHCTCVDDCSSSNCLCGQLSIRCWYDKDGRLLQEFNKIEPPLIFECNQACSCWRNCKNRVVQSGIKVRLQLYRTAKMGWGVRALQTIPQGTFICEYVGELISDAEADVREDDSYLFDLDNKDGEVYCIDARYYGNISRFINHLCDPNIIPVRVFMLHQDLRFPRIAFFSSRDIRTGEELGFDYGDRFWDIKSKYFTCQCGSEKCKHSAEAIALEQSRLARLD
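Compounds were preincubated with 20 nM G9a for 15 min, after which biotinylated H3K9 peptide (500 nM) and SAM (20 uM) started a 2 h room-temperature reaction. Monomethylated product was quantified by antibody-based AlphaScreen chemiluminescence.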
BAZ2B block = BAZ2B (human) inhibition; AlphaScreen BAZ2B-H3K14Ac peptide displacement; actives 4.4% (n = 360,000); Potency, µM (highest dose often 114 µM), without a hit: top-dose activity change, negative = inhibition, actives largely listed as inhibitors; Q9UIF8; AID 504333; further: potency means the concentration at half of the fitted maximal effect; on the % scale 0 is the no-effect control and ±100 the full control effect; nearly all actives have a fitted effect of over 60% in size
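Inhibition is scored as reduced AlphaScreen emission. The BAZ2B/b-H3(5-23)K14Ac complex (50 nM each) in PBS pH 7.4, 0.01% Tween-20 meets compound (up to 110 uM) for 30 min at RT before bead addition.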
L3MBTL1 block = blocks human L3MBTL1. Q9Y468. AlphaScreen L3MBTL1–H3K9me1 peptide binding. Potency, µM (highest dose often 57.1 µM), without a hit: at the highest dose activity, negative = inhibition, actives largely listed as inhibitors. actives 0.66% (n = 230,000); further: potency means the concentration at half of the fitted maximal effect; on the % scale 0 is the no-effect control and ±100 the full control effect; nearly all actives have a fitted effect of over 60% in size
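L3MBTL1 50 nM + b-AHA-H3(1-15)K9me1 75 nM, 30 min RT; compound added, 30 min RT; streptavidin donor/Ni-chelate acceptor beads 10 ug/mL each final, 30 min RT dark; AlphaScreen read.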
PI5P4Ka inh = inhibitors of human PI5P4K alpha. AID 652105. max response, %. actives 1.2% (n = 330,000). P48426. PI5P4Kalpha enzyme, ADP-Glo luminescence, 60 min; stronger effect = lower value; active means max response of -50% or lower; inconclusive means between -30% and -50%; inactive means -30% or higher; further: value at the top dose of about 77 µM; on the % scale 0 is the no-effect control and ±100 the full control effect
Target sequence (P48426 whole entry, looked up): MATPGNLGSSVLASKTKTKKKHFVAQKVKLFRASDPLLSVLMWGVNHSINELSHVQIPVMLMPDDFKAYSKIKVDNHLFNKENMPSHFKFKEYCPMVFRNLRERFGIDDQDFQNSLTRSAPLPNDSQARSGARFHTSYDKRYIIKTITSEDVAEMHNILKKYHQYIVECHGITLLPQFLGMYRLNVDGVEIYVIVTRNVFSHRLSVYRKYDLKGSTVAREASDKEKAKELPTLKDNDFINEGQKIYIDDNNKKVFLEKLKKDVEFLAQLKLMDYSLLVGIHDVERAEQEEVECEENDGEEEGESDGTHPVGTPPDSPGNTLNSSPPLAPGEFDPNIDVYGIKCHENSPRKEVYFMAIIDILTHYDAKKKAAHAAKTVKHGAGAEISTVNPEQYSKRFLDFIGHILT
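Enzyme plus substrate dispensed, test compounds pinned in, then ATP (5 microM final) added. After 60 min at RT, ADP-Glo reagent 1 for 45 min and reagent 2 for 30 min preceded luminescence imaging.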
JMJD2A Tudor inh = blocks the human JMJD2A Tudor domain | actives 4.4% (n = 390,000) | AlphaScreen JMJD2A-Tudor / H3K4me3 peptide binding | Potency, µM (titrated, usually from 114 µM), inactives show at the top dose activity change, negative = inhibition, most hits filed as inhibitors; further: potency means the concentration at half of the fitted maximal effect; on the % scale 0 is the no-effect control and ±100 the full control effect; nearly all actives have a fitted effect of over 50% in size
An asterisk follows results filed as active; u = inconclusive; x = no result shown; [ ] = remark or other dose. Unless noted, the call rests on the fitted dose curve; in most records, active means well fitted inhibition curve with a large enough effect; inconclusive means small, poorly fitted or top-dose-only effect; inactive means no such curve, though single readings can be large or run the other way.

SMILES | HP1b binding inh | G9a block | BAZ2B block | L3MBTL1 block | PI5P4Ka inh | JMJD2A Tudor inh
CCOc1ccc(CCNC(=O)CN2C(=O)COc3ccc(S(=O)(=O)N(CC)CC)cc32)cc1 | 33% | -24%[59 µM] | -23% | x | x | -18%
COc1cc(-c2noc(-c3ccc(N4CCOCC4)c([N+](=O)[O-])c3)n2)cc(OC)c1OC | 42% | u | -1% | x | x | -9%
N#Cc1cccc2c1-c1ccccc1/C2=N/NC(N)=O | 12% | 7% | -24% | x | 2 | -28%
Cc1cc(S(=O)(=O)C(CNC(=O)COc2ccccc2)c2cccs2)ccc1F (configuration not stated) | 56% | 22%[59 µM] | 4% | x | x | -1%
CCOC(=O)CNC1CC(=O)N(c2cccc(Cl)c2)C1=O (configuration not stated) | 34% | 10µM* | -5% | x | x | u
CN(C(=O)COC(=O)c1ccccc1Nc1ccccc1)c1c(N)n(Cc2ccccc2)c(=O)[nH]c1=O | 15% | 14µM* | -26% | 1% | 0 | -20%
OCCNCCCOc1cc(Cl)ccc1Cl | 36% | -20% | -2% | x | 16 | -19%
CCOc1ccc(NC(=O)CC2C(=O)OCCN2CC)cc1 (configuration not stated) | 0% | 2.2µM* | u | x | x | -15%
C=C1C[C@@]23CC[C@H]4[C@@](C)(CCC[C@@]4(C)C(=O)OC4OC(CO)C(O)C(O)C4O)[C@@H]2CC[C@]1(OC1OC(CO)C(O)C(O)C1OC1OC(CO)C(O)C(O)C1O)C3 (some centres not stated) | x | -5%[59 µM] | x | x | x | x
O=C(c1ccccc1)C(Sc1ncn[nH]1)c1ccccc1 (configuration not stated) | 23% | 5.6µM* | 6% | 1% | 6 | 79µM*
Cn1c(SCC(=O)N2CC(=O)Nc3ccccc32)nc2ccccc2c1=O | 38% | 22%[12.7 µM] | 9% | 4% | -6 | 6%
CCN(c1cccc(C)c1)c1ncnc2c1cnn2-c1cccc(Cl)c1 | 20% | 32%[59 µM] | 17% | x | x | 28%
Cc1n(CC(O)COC2CCCCC2)c2ccccc2[n+]1C (configuration not stated) | 5% | u | 6% | -3% | -10 | 79µM*
COc1cc(/C=N/c2oc(C)c(C)c2C#N)cc(Br)c1O | -18% | 10µM* | u | -5% | -21 | u
CCCC12CN3CC(CCC)(CN(C1)C3c1c[nH]c3ccccc13)C2=O (configuration not stated) | -1% | -3%[59 µM] | 9% | x | x | -13%
CCOc1ccc(-c2n[nH]c(=S)o2)cc1 | 23% | 5µM* | x | 3% | u | u
COc1ccc(N=C2NN=C(c3c(C)[nH]c4ccccc34)CS2)cc1 | u | 8.9µM* | 40µM* | -21% | -15 | u
COc1ccc2oc(-c3ccco3)cc(=O)c2c1 | 63% | 45µM* | -18% | 35%[11.4 µM] | -2 | 3%[11.4 µM]
COc1ccc(N2CCN(C(=O)C(=O)c3c(C)n(C)c4ccccc34)CC2)cc1 | -18% | 5µM* | u | 5% | 7 | u
N#Cc1ccc(/C=C(\C(=O)C(=O)O)c2ccc3ccccc3n2)cc1 | 30% | -17%[12.7 µM] | 79µM* | x | 8 | 1%
Cc1ccc(OCC(=O)Nc2nnc(S(=O)(=O)N3CCC(C)CC3)s2)cc1 | 14%[57 µM] | 50µM* | u | x | u | u
Cc1cccc(CN2CCNC2=O)c1 | 35% | u | 1% | -3% | x | 4%
Cc1ccc2c(=O)c(C(=O)c3cccc(Cl)c3)cn(CC(=O)Nc3ccccc3C(F)(F)F)c2n1 | 15% | 2%[59 µM] | 2% | x | x | 1%
CCOc1ccc(-n2cc(-c3ccccc3)c3c(N4CCOCC4)ncnc32)cc1 | 25% | u | 25µM* | -25% | 14 | -24%
CC(OC(=O)c1ccc2c(c1)OCO2)C(=O)NC1CCCCC1C (configuration not stated) | 12% | 28µM* | -3% | 4% | 0 | 0%
SMILES | HP1b binding inh | G9a block | BAZ2B block | L3MBTL1 block | PI5P4Ka inh | JMJD2A Tudor inh
Cc1ccc(OCc2n[nH]c(=S)n2-c2ccc(Cl)cc2)cc1 | 12% | 3.2µM* | -38% | -3% | 5 | u
Cc1ccc(S(=O)(=O)/N=C2\C(=O)c3ccccc3C([O-])=C2n2cc[n+](CCC(C)C)c2)cc1 | 5% | u | -34% | -4% | x | -20%
CCc1cccc(N2C(=O)CS(=O)(=O)C23C(=O)N(Cc2ccccc2)c2ccc(C)cc23)c1 (configuration not stated) | 30% | -23%[59 µM] | 0%[57.1 µM] | x | x | -22%
CCOc1ccc(S(=O)(=O)Nc2ccc3c(c2)CCCN3S(=O)(=O)c2ccc(C)cc2)cc1 | -4% | u | 56µM* | x | x | -12%
COC(=O)c1ccc(/C=C2\SC(=S)N(CCCC(=O)NCCCN3CCOCC3)C2=O)cc1 | 71µM* | u | u | x | 7 | -33%
O=C(NC(=S)Nc1nc2c(s1)CSc1ccccc1-2)c1ccccc1 | -18% | 3.5µM* | u | x | -4 | -31%
Cc1c(NS(=O)(=O)c2cccc(C(=O)NCc3ccco3)c2)c(=O)n(-c2ccccc2)n1C | -36% | x | x | x | -16 | 63µM*
Cc1ccsc1C1NC(=O)c2ccccc2N1 (configuration not stated) | 27% | u | -11% | -10% | -9 | -17%
Cc1c(CCO)c(=O)n(-c2ccccc2)n1S(=O)(=O)c1ccc(Cl)cc1 | 22% | 25µM* | u | x | -4 | u
CCCCN(CCCC)C(=O)c1cc2c(=O)n3ccccc3nc2s1 | 175% | 72%[59 µM] | 103% | x | x | 100%
COc1ccc(N=C2NC(=O)/C(=C/c3ccc(O)c(OC)c3)S2)cc1 | -13% | u | u | -3% | -62* | -35%
Cc1ccc(S(=O)(=O)NCCC2(C(C)C)CCOC(C)(C)C2)cc1 (configuration not stated) | 15% | 16%[2.33 µM] | 2% | x | -1 | -3%
CCOC(=O)c1cc(-c2ccccc2)n(-c2cccc(C(=O)NC(C)CC)c2)c1C (configuration not stated) | -3% | u | -26% | x | x | -27%
CCOC(=O)C1=C(C)NC(=O)NC1c1ccc(-c2ccccc2F)o1 (configuration not stated) | 23% | -11%[59 µM] | 1% | -10% | 2 | -35%
Nc1ccc2nc[nH]c2c1 | 6% | 50µM* | -35% | -11% | -9 | u
CC1CCN(S(=O)(=O)c2ccc3c(c2)oc(=O)n3CC(=O)N2CCCCC2)CC1 | 35% | -5%[59 µM] | -17% | x | x | -11%
COCCCN(Cc1ccco1)C(=O)c1cc2c(s1)-c1ccccc1OC2 | 87% | 66%[59 µM] | 89% | x | x | 48%
COc1ccc(CCNC(=O)Cc2c(C)c3c(cc(C)c4c(C)coc43)oc2=O)cc1 | 36% | 10%[59 µM] | -3% | x | x | -7%
CC(=O)NC1C(=O)N(CCN2CCOCC2)c2ccc(Br)cc21 (configuration not stated) | u | 3.2µM* | 10µM* | x | -5 | 8.9µM*
COc1cc(NC(=S)Nc2cccnc2)cc(OC)c1OC | 23% | 50µM* | -5% | 8% | x | -23%
COC(=O)c1cccc(CN2C(=O)SC(Nc3ccc(Cl)cc3)C2=O)c1 (configuration not stated) | 13% | -4%[59 µM] | -1% | x | x | -9%
CC(NC(=O)COC(=O)c1cc([N+](=O)[O-])ccc1N1CCOCC1)c1ccccc1 (configuration not stated) | 18% | u | -18% | x | -6 | -22%
COc1ccc(N=C(C)C2=C(O)COC2=O)cc1 | 35% | 6.3µM* | -19% | 3% | -1 | -14%
